Compound activity from PubChem.
G9a block: blocks human histone lysine methyltransferase G9a; G9a H3K9 monomethylation, AlphaScreen, 2 h; Potency, µM (doses to about 102 µM), for the others: top-dose activity, negative = inhibition, most hits filed as inhibitors; 350,000 tested, 8.8% active; AID 504332; Q96KQ7; also: potency is read from the fitted curve at half-maximal effect; nearly all actives have a fitted effect of over 75% in size
Target sequence (Q96KQ7 913-1193 limits assumed): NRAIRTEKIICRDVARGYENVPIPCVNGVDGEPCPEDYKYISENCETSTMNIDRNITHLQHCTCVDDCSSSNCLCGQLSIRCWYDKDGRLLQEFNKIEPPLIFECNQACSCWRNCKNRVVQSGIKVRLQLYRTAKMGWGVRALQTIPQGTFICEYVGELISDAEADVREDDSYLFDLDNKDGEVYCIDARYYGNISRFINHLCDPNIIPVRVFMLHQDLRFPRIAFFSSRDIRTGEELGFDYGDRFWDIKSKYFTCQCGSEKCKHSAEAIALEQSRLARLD
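G9a (20 nM) preincubated 15 min RT with compounds, then 500 nM biotinylated H3K9 peptide and 20 uM SAM added; 2 h RT reaction. Monomethyl-H3K9 product detected by AlphaScreen with anti-H3K9me1 antibody, streptavidin donor and anti-rabbit IgG acceptor beads.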
Tau fluor cs: counter-screen for tau fibril formation inhibitors; tau K18 P301L Alexa594 fluorescence, heparin fibrillization; Potency, µM (titrated, usually from 57.7 µM), without a hit: at the top dose activity change, negative = decrease; 280,000 tested, 0.93% active; AID 1463; also: potency is read from the fitted curve at half-maximal effect; nearly all actives have a fitted effect of over 55% in size
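Human K18 P301L tau (15 uM unlabeled plus 0.24 uM Alexa 594-labeled, final) in 100 mM sodium acetate pH 7 was mixed with compound and 20 uM heparin and incubated 6 hr at 37 C.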
Tau ThT inhib: blocks human tau fibril formation measured by thioflavin T; recombinant tau K18 P301L (four-repeat tau fragment), heparin-induced fibrillization, ThT fluorescence; Potency, µM (highest dose often 57.4 µM), inactives show at the top dose activity, negative = inhibition, hits mostly inhibitors; 270,000 tested, 2.1% active; AID 1460; also: potency is read from the fitted curve at half-maximal effect; nearly all actives have a fitted effect of over 55% in size
Target sequence (P10636 561-689 P618L limits assumed): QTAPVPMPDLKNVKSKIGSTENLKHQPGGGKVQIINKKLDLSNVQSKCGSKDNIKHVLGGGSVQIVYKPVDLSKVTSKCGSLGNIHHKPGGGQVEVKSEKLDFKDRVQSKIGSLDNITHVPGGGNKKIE
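Tau K18 P301L fragment (15 uM unlabeled plus 0.24 uM Alexa 594-labeled) in 100 mM sodium acetate pH 7 with compound, fibrillization induced by 20 uM heparin for 6 hr at 37 C. Thioflavin T (30 uM) added, fluorescence read after 1 hr (ex 450, em 510 nm).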
Sfp inh: blocks B. subtilis Sfp PPTase activity. Q9F4F7. Biochemical Sfp PPTase activity, qHTS. Potency, µM, without a hit: largest response in the series, negative = inhibition, actives largely listed as inhibitors. 310,000 tested, 3.5% active;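 also: the enzyme is Sfp with the accession as filed and its product quenches rhodamine fluorescence; potency is read from the fitted curve at half-maximal effect; 0% = enzyme reaction without inhibitor and -100% = no enzyme wells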
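After 15 min at room temperature with compound, 15 nM Sfp received 5 uM rhodamine-CoA plus 12.5 uM BHQ-2-ybbR (50 mM Hepes pH 7.6, 10 mM MgCl2). Rate came from the fluorescence difference over 30 min, ex 525/em 598 nm.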
Tau FP inhib: tau fibrillization inhibition (FP); K18 P301L tau heparin fibrillization, Alexa594 FP, 6 h; Potency, µM (doses to about 57.7 µM), without a hit: at the highest dose activity, negative = inhibition, actives largely listed as inhibitors; 280,000 tested, 0.39% active; also: potency is read from the fitted curve at half-maximal effect; nearly all actives have a fitted effect of over 55% in size
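Quantitative HTS format: compounds meet 15 uM recombinant K18 P301L tau and Alexa 594-tau tracer in 100 mM sodium acetate pH 7; 20 uM heparin triggers fibrillization at 37 C over 6 hr; FP gives the signal.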
Coupling enz: inhibits coupling enzyme system, counter-screen for aldolase hits; coupling enzyme system counterscreen, AmpLite Red fluorescence; activity change, negative = inhibition, % at 58.2 µM, hits read low; 290,000 tested, 0.67% active; AID 2472; in the data active = activity change below about -30%
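Fluorescence at 525 nm excitation and 598 nm emission measured inhibition of the coupled detection system without aldolase. Compounds (at 57.5 uM final) were preincubated 10 min at room temperature with coupling enzyme reagent before a 20 min substrate/AmpLite Red step.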
An asterisk follows results filed as active; ? = inconclusive; · = no result given; [ ] = another dose, or the depositor's remark. Shown are actives, neighbours in structure and some others; about 11% of the full set was active somewhere. Unless noted, calls follow the shape of the dose curve; as a rule, active = well fitted curve in the direction sought with a large enough effect; inconclusive = small, poorly fitted or top-dose-only effect, or another doubt; inactive = no such curve, though single readings can be large; an effect the other way counts as inactive or inconclusive. Unless noted, % is scaled to controls: 0 for no effect and ±100 for the full control effect.

SMILES | G9a block | Tau fluor cs | Tau ThT inhib | Sfp inh | Tau FP inhib | Coupling enz
O=C(/C=C/c1cn(CC(O)CN2CCOCC2)c2ccccc12)c1cccs1 (centres undefined) | -3% | ? | 14µM* | -23% | 6% | -10
Cc1ccc(CCNC(=O)c2ccc(CNS(=O)(=O)c3ccc(F)cc3)cc2)cc1 | 1%[59 µM] | -2% | ? | · | -14% | ·
CSc1c(-c2ccccc2)nc2ccc(Cl)cc2c1C(=O)O | 41%[12.7 µM] | 3% | -6% | -2% | 2% | -1
Cc1c(NC(=O)/C(C#N)=C/c2ccc(-c3ccccc3Cl)o2)c(=O)n(-c2ccccc2)n1C | ? | -10% | ? | -6% | 8% | -2
CC(=O)Nc1nnc(-c2ccccn2)o1 | 28µM* | -2% | 1% | ? | -2% | 0
O=C(COc1ccccc1Cl)Nc1ccc(N2CCCC2)cc1 | 7.9µM* | · | · | 3% | · | ·
COc1cccc(CN2CCNC(=O)C2CC(=O)NCCc2ccccn2)c1 (centres undefined) | ? | -7% | ? | -17% | -4% | -7
COc1ccc(C(C)NC(=O)C2CCCC2)cc1OC (centres undefined) | 8% | · | · | 23% | · | -2
Cc1ccc(/C=C/C(=O)N2CCc3ccccc32)o1 | 22µM* | 0% | ? | 28µM* | 8% | -3
COc1ccc(C(=O)/C=C/NCc2ccc(F)cc2)cc1OC | 50µM* | -23% | -23% | 6% | -5% | 4
O=C(NCCc1ccccc1)c1ccc2c(c1)OCCCO2 | 32µM* | · | · | -14% | · | -2
Cc1ccc(C(=O)/C=C/NNC(=O)c2ccccc2O)cc1 | 10%[59 µM] | · | · | 13% | · | -3
COc1ccccc1/C=C/C=N/n1c(-c2n[nH]c3c2CCC3)n[nH]c1=S | 1.4µM* | ? | ? | 22µM* | -10% | 1
CC1(C)Cc2c(c(-c3ccccc3)nc3sc4c(=O)[nH]c(=S)[nH]c4c23)CO1 | · | -5% | · | 1% | 3% | -1
COc1cc(/C=C\C(=O)N2CCC=CC2=O)cc(OC)c1OC | 9%[21.5 µM] | · | · | 15% | · | -1
NC(=O)c1ccc(N=Cc2ccc([N+](=O)[O-])s2)cc1 | ? | -21% | ? | -4% | -12% | -31*
COc1ccc2c(c1)O[C@@H](c1cccc(C(F)(F)F)c1)[C@H](OC(=O)N[C@H](C)C1CCCCC1)C2=O | · | -6% | -5% | 2% | 1% | 1
c1ccc2c(c1)CCCN2Cc1nnnn1CC1CCCO1 (centres undefined) | ? | -6% | -3% | 8% | -1% | -2
O=C1Nc2cc(C(=O)N3CCc4ccccc4C3)ccc2S/C1=C\c1ccccc1 | 7.9µM* | -18% | -13% | -12% | -2% | -1
C=CCNc1nc(C(=O)OCC(=O)c2ccc(Cl)cc2)cs1 | 50µM* | · | · | · | · | ·
O=C(NNc1ccccc1)Nc1ccccc1F | 50µM* | · | · | 6% | · | 2
CCN(CC)c1ccc(/C=N/NC(=O)c2cccc(S(=O)(=O)Nc3ccccc3OC)c2)cc1 | 10%[59 µM] | ? | ? | 15% | 11% | -1
O=C(CN(Cc1ccc(F)cc1)C(=O)CCC(=O)Nc1nccs1)NCc1ccc(F)cc1 | -6% | · | · | 4% | · | -2
O=[N+]([O-])c1ccc(N2CCN(CC3CCCCC3)CC2)cc1 | -10%[0.501 µM] | · | · | -25% | · | 4
Cc1cc(C)c2nc(N3CCCC(C(=O)NCc4ccccc4F)C3)sc2c1 (centres undefined) | 1%[59 µM] | -14% | -4% | · | -4% | ·
SMILES | G9a block | Tau fluor cs | Tau ThT inhib | Sfp inh | Tau FP inhib | Coupling enz
Cc1ccc(-n2c3nc(=O)[nH]c(=O)c-3cc3cc([N+](=O)[O-])ccc32)cc1C | 45µM* | -6% | ? | -27% | 7% | -29
C(=N\NC1=Nc2cccc3cccc1c23)/c1ccccc1 | -5%[59 µM] | -23% | 2µM* | ? | 8% | -13
CC/C(=C\c1oc2cc3ccccc3cc2[n+]1CC)Nc1ccccc1 | 5.6µM* | -3% | -16% | -38% | 12% | -27
COc1ccc(/C=C/C(=O)c2ccc(O)cc2O)cc1 | · | ? | 11µM* | -61% | -15% | 2
O=C(NCc1ccco1)c1ccc(N2CCCCC2)c([N+](=O)[O-])c1 | ? | -20% | ? | -9% | 13% | -2
CC(=O)c1cc(C(C)=O)c(C)nc1C | 5% | 0% | -4% | 5% | -5% | 0
Cc1cc([N+](=O)[O-])c2c(c1C)C1C=CCC1C(c1ccccn1)N2 (centres undefined) | 28µM* | ? | 16µM* | ? | ? | -16
CCCc1nc2ccccc2c(C(=O)N(CC)CC(=O)NCc2cccs2)c1CC | 35µM* | · | · | · | · | ·
Clc1ccc(N/N=C/c2cccnc2)cc1 | 4µM* | 16µM*[quencher] | ? | -7% | 12% | -2
Cc1ccc(NC2CCCN(C(=O)c3ccoc3)C2)cc1C (centres undefined) | 79µM* | · | · | -1% | · | -5
COc1ccc(OC)c(N2C(=O)[C@@H]3C(c4ccccc4Cl)=NO[C@@H]3C2=O)c1 | 26%[2.33 µM] | -21% | ? | 5% | -10% | -4
CC(C)CN(CCNC(=O)c1cc(-c2cccs2)nc2ccccc12)CC(C)C | 11%[59 µM] | -15% | -3% | · | -8% | ·
O=C(/C=C/c1ccco1)N1CCc2ccccc21 | 40µM* | -11% | ? | ? | -13% | -2
CCCCN(CC)CCNC(=O)CCC(=O)Nc1ccc2nc(N3CCN(C)CC3)cc(C)c2c1 | ? | -14% | -20% | -9% | -3% | -34*
COc1ccc2ccccc2c1/C=N/N1C(=O)CSC1=S | ? | -29% | 11µM* | ? | -11% | -25
O=C1c2[nH]nc(-c3ccc(F)cc3)c2C(c2ccccc2F)N1c1ccccc1 (centres undefined) | ? | ? | ? | · | -7% | ·
COc1ccc(Cl)cc1/C=C1/C(=O)ON=C1C | ? | · | · | 50µM* | · | 5
CCOc1ccc(NS(=O)(=O)c2ccc3[nH]cc(C(=O)NCc4ccco4)c(=O)c3c2)cc1 | ? | ? | 10% | · | 16µM* | ·
COc1cc(/C=N/NC(=O)c2cc3ccccc3cc2O)ccc1OCCN1CCCCC1 | -10%[59 µM] | -28% | ? | 40µM* | 3% | -11
CCCCCCCCCCCCCCCCSCC(COC)COP(=O)([O-])OCC[N+](C)(C)C (centres undefined) | · | · | · | -1% | · | 0
CC(C)c1ccc(OCCCCCN2CCOCC2)cc1 | ? | · | · | ? | · | 0
COc1ccccc1C(=O)Nc1nnc(S(=O)(=O)N(C)c2ccc(Cl)cc2)s1 | 9%[59 µM] | -17% | ? | · | 4% | ·
COC(=O)c1sccc1S(=O)(=O)N(CC(=O)Nc1cc(C)cc(C)c1)c1ccc(Cl)cc1 | 50%[59 µM] | -19% | 0% | · | -13% | ·
CC(C)NC(=O)C(c1ccccc1)N1Cc2ccccc2C1=O (centres undefined) | -5%[59 µM] | -4% | -2% | · | -6% | ·
CCn1cnc2cc(NCc3nc4ccccc4n3Cc3ccccc3)ccc21 | ? | -24% | ? | 14% | -5% | -9
